Compound activity deposited in PubChem BioAssay by National Center for Advancing Translational Sciences (NCATS).
SMN2 splice enh – qHTS Assay for Enhancers of SMN2 Splice Variant Expression | 210,000 compounds, 2.8% hits | Potency, µM (highest dose often 46.1 µM), inactives show at the top dose activity change, positive = activation, actives largely listed as activators | HEK293 SMN2-luciferase splicing reporter, luminescence, 30-36 h; note: % of control where 0% means no effect; nearly all actives have a fitted effect of over 55% in size
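qHTS luciferase splicing reporter: luminescence rises when SMN2 exon 7 is included in transfected HEK293 cells. Compound exposure lasted 30-36 h at 37C, with 4.5 mM final sodium butyrate as control, followed by a ONE-Glo read.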
Rab9 prom act – qHTS Assay for Rab9 Promoter Activators | Potency, µM (highest dose often 9.22 µM), for the others: at the highest dose activation, negative = inhibition, usual class: activators | AID 485297, 2010 | Huh7 Rab9 promoter-luciferase reporter, luminescence, 24 h | 320,000 compounds, 2.8% hits; note: % of control where 0% means no effect; nearly all actives have a fitted effect of over 60% in size
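Using Huh7 cells stably transfected with Rab9 promoter–luciferase, compounds were incubated 24 h at 37 °C, 5% CO2; luciferase luminescence was read 10 min after reagent addition.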
FLuc modulator – qHTS profiling assay for firefly luciferase inhibitor/activator using purifed enzyme and Km concentrations of substrates (counterscreen for miR-21 project) | Luciferin 4-monooxygenase (Photinus pyralis), P08659 | purified FLuc, Km substrates, luminescence inhibition | Potency, µM (titrated, usually from 57.5 µM), for the others: at the highest dose activity change, negative = inhibition, actives largely listed as inhibitors | 360,000 compounds, 6.9% hits;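 note: plate controls were vehicle for no effect and reference inhibitor for full effect; nearly all actives have a fitted effect of over 55% in size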
Target sequence (P08659 whole entry, looked up): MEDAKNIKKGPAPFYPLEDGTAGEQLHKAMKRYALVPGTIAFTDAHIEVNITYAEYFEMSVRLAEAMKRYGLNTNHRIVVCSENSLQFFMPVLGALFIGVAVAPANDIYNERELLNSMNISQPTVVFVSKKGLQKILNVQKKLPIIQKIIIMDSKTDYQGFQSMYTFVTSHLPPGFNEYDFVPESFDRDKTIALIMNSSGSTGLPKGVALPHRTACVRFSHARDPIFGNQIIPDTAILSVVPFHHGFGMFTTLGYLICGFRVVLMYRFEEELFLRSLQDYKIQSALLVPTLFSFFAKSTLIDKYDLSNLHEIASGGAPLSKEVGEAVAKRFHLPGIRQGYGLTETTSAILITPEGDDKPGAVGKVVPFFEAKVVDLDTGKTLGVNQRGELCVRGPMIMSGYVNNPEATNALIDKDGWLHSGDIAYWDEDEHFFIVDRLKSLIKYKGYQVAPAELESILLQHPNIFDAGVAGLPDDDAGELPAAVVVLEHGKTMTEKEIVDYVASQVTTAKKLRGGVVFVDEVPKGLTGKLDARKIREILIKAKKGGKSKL
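Purified P. pyralis luciferase (10nM final) with 10uM D-luciferin and 10uM ATP (Km levels) in 50mM Tris acetate pH 7.5, 10mM Mg acetate, 0.01% Tween-20, 0.05% BSA; qHTS 6-point titration, ~60 µM downward; luminescence read.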
ELG1 genotoxic – qHTS screen for small molecules that induce genotoxicity in human embryonic kidney (HEK293T) cells expressing luciferase-tagged ELG1 | HEK293T ELG1-luciferase reporter, luminescence, 16 h | Potency, µM (series often up to 46 µM), inactives show top-dose activity change, positive = activation, actives largely listed as activators | 330,000 compounds, 1.3% hits; note: % of control where 0% means no effect; nearly all actives have a fitted effect of over 60% in size
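16 hr compound incubation (37 °C, 5% CO2) of HEK293T cells carrying luciferase-tagged ELG1; luciferase then measured by ONE-Glo luminescence after 30 min at RT.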
NPC1 prom act – qHTS Assay for NPC1 Promoter Activators; Potency, µM (series often up to 9.22 µM), without a hit: top-dose activation, most hits filed as activators; AID 485313, 2010; 320,000 compounds, 2.4% hits; Huh7 NPC1 promoter luciferase reporter, 24 h; note: % of control where 0% means no effect; nearly all actives have a fitted effect of over 60% in size
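Stably transfected Huh7 (NPC1 promoter→luciferase), 1500 cells/well in Opti-MEM + 10% FBS, 2 h settle, then compound 24 h at 37 °C. Luminescence after 10 min with Amplite reagent.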
Numbers without * were called inactive; ? = inconclusive; nt = no result given; [ ] = dose if it differs, or a comment. Compounds with a hit are over-represented: about 7.4% of the library has one in this group of screens. Calls come from the whole dose curve; as a rule, active = well fitted curve in the direction sought with a large enough effect; inconclusive = small, poorly fitted or top-dose-only effect, or another doubt; inactive = no such curve, though single readings can be large; an effect the other way counts as inactive or inconclusive. Potency is the fitted concentration of half-maximal effect.

SMILES	SMN2 splice enh	Rab9 prom act	FLuc modulator	ELG1 genotoxic	NPC1 prom act
O=c1[nH]c2ccccc2nc1CCc1ccccc1	?	3.16µM*	-8.6%	?	?
Cc1cc(C(=O)Cn2nnc3ccccc3c2=O)c(C)n1-c1c(C)n(C)n(-c2ccccc2)c1=O	6.3%	-7.1%	0.5%	0.2%	0.3%
O=c1[nH]c(-c2ccccc2)nnc1-c1ccccc1	nt	?	16.9µM*	?	?
CCc1ccc(NC(=O)CSc2ccc3nnc(CCNS(=O)(=O)c4ccc(OC)cc4)n3n2)cc1	nt	nt	-9.2%	nt	nt
O=C(NNC(=O)c1ccc(O)cc1O)c1ccc(-c2ccccc2)cc1	nt	-4.7%	19µM*	-3.8%	-6.0%
c1ccc2nc(SCc3cn4ccccc4n3)cnc2c1	?	?	?	1.5%	?
CCc1nnc(NS(=O)(=O)c2ccc(NS(=O)(=O)c3ccccc3[N+](=O)[O-])cc2)s1	nt	2.6%	-2.9%	-1.2%	-0.2%
O=C1N/C(=C\c2ccc(O)cc2)C(=O)c2ccccc21	-8.5%	0.0%	1.2µM*	?	-17.3%
CCc1ccccc1NC(=O)Cn1c(=O)oc2ccccc21	nt	nt	-0.3%	nt	nt
COc1cc(C(=O)Oc2ccccc2/C=N/NC(=O)c2ccc(C)c(Cl)c2)cc(OC)c1OC	-95.9%	-33.1%	-1.3%	?	-22.8%
Clc1ccc(/C=C\c2nccc3c2[nH]c2ccccc23)cc1	10.4%	21.2%	3.79µM*	17.4%	27.3%
Cc1nc2cc(-c3cccc(F)c3)nn2c(N2CCN(C(=O)c3ccco3)CC2)c1C	12.5%	-1.1%	16.9µM*	?	3.6%
CN(C)/C=C/C(=O)c1ccc2noc(-c3ccc(F)cc3)c2c1	nt	-5.4%	?	-8.9%	-2.6%
O=C(C1CC1)N1CCc2cc(Br)cc(S(=O)(=O)Nc3ccc(C(F)(F)F)cc3)c21	-13.3%	nt	?	nt	nt
CC(C)(C)C(=O)O/N=C(\N)c1ccc(Br)cc1	nt	-5.5%	21.3µM*	0.4%	1.2%
COc1ccc(-c2coc3c2c(C)cc2oc(=O)cc(C)c23)cc1	2.0%	nt	-14.6%	nt	nt
COc1ccc(C(c2sc3ncnn3c2O)N2CCN(c3ccccc3F)CC2)cc1OC (stereo not drawn)	-26.5%	1.0%	7.57µM*	?	-0.3%
Cn1cc(C(=O)N/N=C/C(Br)=C/c2ccccc2)ccc1=O	4.3%[1.84 µM]	3.8%	19µM*	12.1%	1.1%
COc1ccc(C(=O)Nc2ccccc2C(=O)NC(Cc2ccc(O)cc2)C(=O)NNC(=O)c2ccc(C)cc2)cc1 (stereo not drawn)	-1.1%	-12.5%	9.53µM*	?	-2.9%
Cc1c(-c2cccc(NC(=O)Nc3ccc(Cl)cc3)c2)nc2ncccn12	nt	nt	10.7µM*	nt	nt
O=C(CN1C(=O)/C(=C/c2ccccc2)Sc2ccccc21)NCCCN1CCOCC1	nt	-1.7%	-6.4%	0.0%[9.26 µM]	-0.8%
C=CC(C)(C)c1cc2cc3ccoc3cc2oc1=O	-10.6%	2.3%	21.3µM*	4.3%	-3.4%
N[C@@H](Cc1ccc(O)cc1)C(=O)Nc1ccc2ccccc2c1	nt	16.5%	?	6.5%	27.0%
COc1ccc(CCNC(=O)c2oc3ccccc3c2C)cc1	nt	-4.2%	19µM*	0.1%	-2.7%
COc1ccccc1C(=O)Nc1nnc(SCC(=O)NC2CCCC2)s1	nt	nt	4.78µM*	2.31µM*	0.631µM*
SMILES	SMN2 splice enh	Rab9 prom act	FLuc modulator	ELG1 genotoxic	NPC1 prom act
COc1ccccc1CN1CC(C(=O)N2CCCCO2)CCC1=O (stereo not drawn)	nt	?	?	?	25.7%
CCCCN(CCCC)c1ncnc2c1cnn2-c1cccc(C)c1	nt	nt	-8.3%	nt	nt
O=c1[nH]c(SCc2ccc(Cl)cc2)nc2ccsc12	?	?	6.01µM*	10.5%	29.6%
COC(=O)[C@H](Cc1ccccc1)NC(=O)O[C@H]1C(=O)c2cc(OC)ccc2O[C@@H]1c1ccc(OC)c(Br)c1	4.3%	nt	nt	nt	nt
c1ccc(OCCn2c(COc3ccccc3)nc3ccccc32)cc1	-1.6%	nt	?	nt	nt
CCOc1ccc(CN2C(=O)c3ccccc3Sc3ccc(C(=O)N4CCN(C)CC4)cc32)cc1	3.5%	nt	-12.2%	nt	nt
CC(=O)N[C@H](Cc1ccc(O)cc1)C(=O)O	-6.4%[9.22 µM]	nt	nt	nt	nt
Oc1ccccc1/C=C/c1noc(-c2ccccc2O)n1	?	14.0%	1.9µM*	5.8µM*	?
O=C(CCOc1ccccc1)Nc1nnc(-c2ccc3c(c2)OCCO3)o1	-23.6%	10.4%	10.7µM*	-5.6%	6.5%
CC(C)CCNC(=O)CN1C(=O)c2cccnc2Sc2ccccc21	nt	nt	2.9%	nt	nt
O=C(NC(=O)c1ccccc1)Nc1ccccn1	nt	1.26µM*	0.269µM*	?	-22.6%
c1ccn2cc(C34CC5CC(CC(C5)C3)C4)nc2c1	-25.9%	11.6%	?	-6.7%	-8.7%
COc1cc(C)ccc1OCCSc1nnc(-c2ccc(C)cc2)o1	nt	nt	-18.3%	nt	nt
N/C(=N\OC(=O)c1ccc(Cl)cc1[N+](=O)[O-])c1ccccn1	nt	?	3.38µM*	20.6µM*	?
Cc1ccc(CNc2nc3ccccc3s2)s1	1.26µM*	0.355µM*	0.338µM*	?	0.355µM*
O=C(Cc1c[nH]c2ccccc12)Nc1nnc(C2CC2)s1	11.2µM*	-0.9%	0.7%	-10.0%	2.0%
CCOC(=O)c1ccc(NC(=O)CSc2nnc(NC(=O)c3ccc(S(=O)(=O)N4CCOCC4)cc3)s2)cc1	?	2.7%	1.69µM*	9.1%	11.3%
CN(C)S(=O)(=O)c1cccc(C(=O)Nc2ccc(N3CCOCC3)cc2)c1	nt	-4.0%	?	-2.2%	-1.9%
COC1=C(Nc2ccccc2OC)C(=O)c2ccccc2C1=O	nt	11.9%	?	-7.7%	-0.5%
CC(=O)c1cccc(NC(=O)NCc2ccccn2)c1	15.8µM*	?	9.53µM*	9.2µM*	?
C=CCOC(=O)c1sc(NC(=O)c2ccc(OC)cc2)nc1C	?	1.7%	?	?	-36.6%
Cc1cc(=O)[nH]c2nnc(SCc3ccccc3F)n12	nt	nt	-12.9%	nt	nt
Cc1c(C(=O)Nc2nnc(C3CC3)s2)oc2c(Cl)cccc12	nt	1.0%	0.9%	?	16.8%
CC(C)(C)c1nc2scc(-c3ccc(Cl)cc3)c2c(=O)o1	19.3%	-1.2%	1.3%	-4.3%	-0.7%
Cc1occc1C(=O)N/N=C/c1cccs1	24.7%	?	?	11.0%	?
CC(=O)O/N=C(\N)c1ccc(-c2csnn2)cc1	nt	25.9%	?	?	16.7%
CC(/C=C1\SC(=S)N(CCC(=O)Nc2ccccc2O)C1=O)=C\c1ccccc1	nt	7.2%	2.4%	-2.0%	5.6%
